From PubChem BioAssay (EPA / NIEHS) come the findings set out here.

The source made the active and inactive calls. Rule for the calls: active = hit-call score of the fitted dose curve at least 0.9, where 1 is the maximum; inactive = score below 0.9.

Common to all, as to conditions: mRNA level, 48 h; actives raise or lower the signal
Read-out in experiment [1]: Cytochrome P450 7A1 (Homo sapiens) (UniProt P22680)
Nature of the experiment: LTEA_HepaRG_CYP7A1: Life Technologies and Expression Analysis (LTEA) Assay for Cytochrome P450 7A1 (CYP7A1) using HepaRG (AID 2283496). The gist of the method:
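HepaRG, 48 h exposure, 8-pt half-log series from 100 uM, 0.5% DMSO vehicle, duplicates. Readout: TaqMan qRT-PCR mRNA vs three housekeeping genes; bidirectional curve fit against DMSO baseline.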

Read-out in experiment [2]: Glutathione S-Transferase (GSTA2), GSTA2 (gene 2939)
Briefly: LTEA_HepaRG_GSTA2: Life Technologies and Expression Analysis (LTEA) Assay for Glutathione S-Transferase (GSTA2) using HepaRG (AID 2283497). The gist of the method:
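GSTA2 transcript levels came from Fluidigm TaqMan qRT-PCR normalized to three housekeeping genes, fitted in both directions against DMSO. HepaRG cultures received chemicals for 48 h in serum-free induction medium (0.5% DMSO), 8 half-log concentrations up to 100 uM, duplicate.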

Read-out in experiment [3]: Glutamate-cysteine ligase catalytic (GCLC), GCLC (gene 2729)
Nature of the experiment: LTEA_HepaRG_GCLC: Life Technologies and Expression Analysis (LTEA) Assay for Glutamate-cysteine ligase catalytic (GCLC) using HepaRG (AID 2283498). Summed up: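 Expression by TaqMan qRT-PCR, normalized to three housekeeping genes (ACTB, GAPDH, POLR2A), with up- or down-regulation fitted against DMSO. HepaRG cells dosed in duplicate for 48 h with 8 half-log concentrations up to 100 uM, vehicle 0.5% DMSO.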

Read-out in experiment [4]: growth arrest and DNA damage 45 (GADD45G), GADD45G (gene 10912)
Briefly: LTEA_HepaRG_GADD45G: Life Technologies and Expression Analysis (LTEA) Assay for growth arrest and DNA damage 45 (GADD45G) using HepaRG (AID 2283499). Summed up: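 Human hepatic HepaRG line treated 48 h with chemicals (eight concentrations, half-log steps from 100 uM); transcript induction or repression of GADD45G scored by qRT-PCR versus DMSO vehicle.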

Read-out in experiment [5]: Glutamate-cysteine ligase regulatory (GCLM), GCLM (gene 2730)
Briefly: LTEA_HepaRG_GCLM: Life Technologies and Expression Analysis (LTEA) Assay for Glutamate-cysteine ligase regulatory (GCLM) using HepaRG (AID 2283500). Summed up: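 Endpoint is GCLM transcript level by qRT-PCR, normalized to three housekeeping genes, after 48 h chemical exposure of human HepaRG cells (0.5% DMSO vehicle, top 100 uM, half-log dilutions). Fitting was bidirectional relative to DMSO.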

Read-out in experiment [6]: Heat shock 70 kDa protein 1 (HSPA1A), gene 3303
Nature of the experiment: LTEA_HepaRG_HSPA1A: Life Technologies and Expression Analysis (LTEA) Assay for Heat shock 70 kDa protein 1 (HSPA1A) using HepaRG (AID 2283502). Summed up:
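Cells were plated and cultured for 48 h, then switched to serum-free induction medium. Chemicals were added at eight half-log concentrations up to 100 uM for 48 h. RNA was then isolated and HSPA1A measured by qRT-PCR with bidirectional curve fitting against DMSO.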

Read-out in experiment [7]: Hypoxia-inducible factor 1-alpha (Homo sapiens) (UniProt Q16665)
Nature of the experiment: LTEA_HepaRG_HIF1A: Life Technologies and Expression Analysis (LTEA) Assay for Hypoxia-inducible factor 1 (HIF1A) Trancription factor using HepaRG (AID 2283503). Summed up: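 HIF1A transcript level read by qRT-PCR (ACTB, GAPDH, POLR2A normalization) after 48 h chemical exposure of HepaRG cultures. Eight half-log concentrations, top 100 uM, 0.5% DMSO vehicle, duplicates; bidirectional curve fit against DMSO baseline.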

Read-out in experiment [8]: 3-Hydroxy-3-Methylglutaryl-CoA Synthase 2 (HMGCS2), HMGCS2 (gene 3158)
Briefly: LTEA_HepaRG_HMGCS2: Life Technologies and Expression Analysis (LTEA) Assay for 3-Hydroxy-3-Methylglutaryl-CoA Synthase 2 (HMGCS2) using HepaRG (AID 2283504). The gist of the method:
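Expression of HMGCS2 in human HepaRG liver cells is measured by qRT-PCR 48 h after dosing (highest 100 uM, half-log series, 0.5% DMSO). Values come from bidirectional concentration-response fitting with DMSO as baseline.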

Read-out in another experiment: HGF (gene 3082)
Briefly: LTEA_HepaRG_HGF: Life Technologies and Expression Analysis (LTEA) Assay for Hepatocyte Growth Facto (HGF) using HepaRG (AID 2283505). The gist of the method: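 Gain or loss of HGF mRNA in human HepaRG liver cells after 48 h chemical exposure; eight concentrations up to 100 uM with 0.5% DMSO vehicle, quantified by TaqMan qRT-PCR.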

Read-out in experiment [9]: Insulin Like Growth Factor 1 (IGF1), IGF1 (gene 3479)
Nature of the experiment: LTEA_HepaRG_IGF1: Life Technologies and Expression Analysis (LTEA) Assay for Insulin Like Growth Factor 1 (IGF1) using HepaRG (AID 2283506). The gist of the method:
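Cells are thawed, plated and cultured 48 h, then exposed in duplicate to chemical (highest 100 uM, half-log steps, 0.5% DMSO) for another 48 h. Total RNA is analysed by Fluidigm qRT-PCR for IGF1 expression relative to vehicle.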

Read-out in experiment [10]: Intercellular Adhesion Molecule 1 (ICAM1), ICAM1 (gene 3383)
Briefly: LTEA_HepaRG_ICAM1: Life Technologies and Expression Analysis (LTEA) Assay for Intercellular Adhesion Molecule 1 (ICAM1) using HepaRG (AID 2283507). Summed up:
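Gain or loss of transcript in HepaRG hepatic cells is quantified by qRT-PCR after 48 h chemical exposure (up to 100 uM, half-log steps), with DMSO as baseline.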

Read-out in experiment [11]: Insulin-like growth factor-binding protein 1 (IGFBP1), IGFBP1 (gene 3484)
Briefly: LTEA_HepaRG_IGFBP1: Life Technologies and Expression Analysis (LTEA) Assay for Insulin-like growth factor-binding protein 1 (IGFBP1) using HepaRG (AID 2283508). Summed up:
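mRNA induction or loss was quantified by qRT-PCR after 48 h chemical exposure of human HepaRG cells, with 0.5% DMSO as vehicle and baseline. Concentration-response over eight points up to 100 uM.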

Read-out in experiment [12]: Interleukin 6 (IL6), IL6 (gene 3569)
Nature of the experiment: LTEA_HepaRG_IL6: Life Technologies and Expression Analysis (LTEA) Assay for Interleukin 6 (IL6) using HepaRG (AID 2283509). Summed up:
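Transcript levels, normalized to three housekeeping genes, were quantified by qRT-PCR after 48 h chemical treatment of HepaRG cells. Eight-point half-log series from 100 uM in 0.5% DMSO, duplicates. Fitted both directions against DMSO baseline.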

Read-out in experiment [13]: Interleukin 6 Receptor (IL6R), IL6R (gene 3570)
Nature of the experiment: LTEA_HepaRG_IL6R: Life Technologies and Expression Analysis (LTEA) Assay for Interleukin 6 Receptor (IL6R) using HepaRG (AID 2283510).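 For AC50: differentiated human HepaRG liver cells in serum-free induction medium.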 Summed up: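 Cells were thawed, plated and cultured 48 h, then medium was changed to serum-free induction medium. Chemicals were added in duplicate (100 uM top, half-log steps, 0.5% DMSO) for 48 h. Lysates were analyzed by qRT-PCR for IL6R expression.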

Read-out in experiment [14]: Potassium channel subfamily K member 1 (KCNK1), KCNK1 (gene 3775)
Nature of the experiment: LTEA_HepaRG_KCNK1: Life Technologies and Expression Analysis (LTEA) Assay for Potassium channel subfamily K member 1 (KCNK1) using HepaRG (AID 2283511). The gist of the method: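 KCNK1 transcript measured by TaqMan qRT-PCR against three housekeeping genes, after HepaRG cells were treated 48 h with eight half-log concentrations (top 100 uM, 0.5% DMSO). Curves fitted bidirectionally relative to vehicle.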

Read-out in experiment [15]: Keratin 19 (KRT19), KRT19 (gene 3880)
Nature of the experiment: LTEA_HepaRG_KRT19: Life Technologies and Expression Analysis (LTEA) Assay for Keratin 19 (KRT19) using HepaRG (AID 2283512). Summed up:
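Gene-expression endpoint in the human liver line HepaRG after 48 h exposure to up to 100 uM test chemical with 0.5% DMSO vehicle; KRT19 mRNA by qRT-PCR, analyzed bidirectionally versus DMSO.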

Read-out in experiment [16]: JUN Transcription Factor, JUN (gene 3725)
Nature of the experiment: LTEA_HepaRG_JUN: Life Technologies and Expression Analysis (LTEA) Assay for JUN Transcription Factor using HepaRG (AID 2283513). The gist of the method: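 Read-out is JUN transcript level by TaqMan qRT-PCR, normalized to ACTB, GAPDH and POLR2A, after 48 h chemical treatment of HepaRG cells. Concentration-response spanned eight half-log points up to 100 uM in 0.5% DMSO.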

Read-out in experiment [17]: Glutathione S-transferase M3 (GSTM3), GSTM3 (gene 2947)
Nature of the experiment: LTEA_HepaRG_GSTM3: Life Technologies and Expression Analysis (LTEA) Assay for Glutathione S-transferase M3 (GSTM3) using HepaRG (AID 2283501). Summed up:
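Changes in GSTM3 expression, an oxidative-stress marker, were scored by bidirectional curve fitting against 0.5% DMSO vehicle. Human HepaRG cultures received chemicals for 48 h in duplicate, highest concentration 100 uM with half-log dilutions.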

Sequence of Hypoxia-inducible factor 1-alpha (Homo sapiens) (Q16665 whole entry, looked up): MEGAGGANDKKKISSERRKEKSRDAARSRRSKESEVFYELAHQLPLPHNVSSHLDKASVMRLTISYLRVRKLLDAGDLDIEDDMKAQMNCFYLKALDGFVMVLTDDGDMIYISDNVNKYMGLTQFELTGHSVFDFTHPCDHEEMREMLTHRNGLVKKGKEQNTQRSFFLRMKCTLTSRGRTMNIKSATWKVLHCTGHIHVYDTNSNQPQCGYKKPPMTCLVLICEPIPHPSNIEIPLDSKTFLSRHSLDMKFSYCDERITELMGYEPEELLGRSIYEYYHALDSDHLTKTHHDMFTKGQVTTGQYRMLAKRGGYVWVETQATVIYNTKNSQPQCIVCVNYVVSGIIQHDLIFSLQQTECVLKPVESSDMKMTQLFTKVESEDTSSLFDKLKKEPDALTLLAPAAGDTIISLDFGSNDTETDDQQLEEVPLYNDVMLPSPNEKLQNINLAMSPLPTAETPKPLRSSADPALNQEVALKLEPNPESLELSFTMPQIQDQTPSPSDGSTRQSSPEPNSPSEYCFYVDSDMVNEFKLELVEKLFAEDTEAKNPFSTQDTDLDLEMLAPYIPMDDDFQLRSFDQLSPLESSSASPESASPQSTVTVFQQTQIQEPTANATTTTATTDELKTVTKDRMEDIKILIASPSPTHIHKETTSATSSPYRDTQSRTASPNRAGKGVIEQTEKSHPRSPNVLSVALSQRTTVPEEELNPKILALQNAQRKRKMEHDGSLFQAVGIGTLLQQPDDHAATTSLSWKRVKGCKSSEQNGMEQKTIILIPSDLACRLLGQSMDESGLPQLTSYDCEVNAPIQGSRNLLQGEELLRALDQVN

In the case of `N[C@@H](Cc1cc(I)c(Oc2ccc(O)c(I)c2)c(I)c1)C(=O)O`, the AC50 (in general, the midpoint of the concentration-response curve, whichever way the signal moves) in [1] was 40 µM (active); in experiment [2], 58.3 µM (active); in experiment [3], 40 µM (active); in experiment [7], 0.00253 µM (active); in experiment [8] it was 0.00253 µM (active); in experiment [10], 40 µM (active). The AC50 in experiment [13] was 40 µM (active); in [15] it was 0.0152 µM (active). Further, the compound was classed as inactive (in experiment [4]; in experiment [5]; in experiment [6]; in the experiment with HGF (gene 3082); in experiment [9]; in experiment [11]). The compound was classed as inactive in experiment [12], in experiment [14] and in experiment [16].
As for `CCCCC(CC)CN1C(=O)C2C3C=CC(C3)C2C1=O` (configuration not stated), the AC50 in [1] is 73.6 µM (active); in experiment [2] it was 79.5 µM (active); in [4] it was 50 µM (active); in experiment [5], 50 µM (active); in [8], 86.3 µM (active); in experiment [9], 50 µM (active). For the same compound, the figures for the AC50 in experiment [11] and in experiment [12] were 82.9 µM (active) and 74.9 µM (active), respectively. In addition, the call (in [3]; in experiment [6]; in [7]; with HGF (gene 3082); in experiment [10]; in experiment [13]) was inactive. Moreover, the call in [14], in experiment [15] and in experiment [16] was inactive.
On to `CCOC(=O)C(C)Oc1ccc(Oc2cnc3cc(Cl)ccc3n2)cc1` (configuration not stated), for which the AC50 in experiment [1] is 9.27 µM (active); in experiment [2] it was 15 µM (active); in experiment [9] it was 1.06 µM (active). For the same compound, the result in experiment [3], in experiment [4], in experiment [5], in experiment [6], in experiment [7] and in [8] was inactive. For the same compound, the compound was classed as inactive (with HGF (gene 3082); in [10]; in experiment [11]; in experiment [12]; in [13]; in [14]). The call in experiment [15] and in experiment [16] was inactive.
Take `COC(=O)c1ccc(I)cc1S(=O)(=O)NC(=O)Nc1nc(C)nc(OC)n1`: the compound was classed as inactive in experiment [2], in experiment [3], in experiment [4], in experiment [5], in [6] and in experiment [8]. Further, the compound was classed as inactive (in the experiment with HGF (gene 3082); in experiment [9]; in experiment [10]; in [11]; in experiment [12]; in experiment [13]). For the same compound, the compound was called inactive in experiment [14], in experiment [15] and in experiment [16].
For `COc1c(Cl)ccc(Cl)c1C(=O)O`, the call in experiment [2], in [3], in [4], in [5], in experiment [6] and in experiment [7] was inactive. Moreover, the call (in [8]; in the experiment with HGF (gene 3082); in experiment [9]; in experiment [10]; in [11]; in experiment [12]) was inactive. The compound was classed as inactive in experiment [13], in [14], in [15] and in experiment [16].
For the compound `CCOC(=O)NCCOc1ccc(Oc2ccccc2)cc1`, the AC50 is 83.9 µM (active) in experiment [1]; 88.5 µM (active) in experiment [2]; 73.5 µM (active) in experiment [4]; 82.4 µM (active) in experiment [5]; 77.1 µM (active) in [8]; 89.5 µM (active) in [9]. The AC50 in [11] was 73.1 µM (active); in experiment [12], 77.9 µM (active); in experiment [13], 20.7 µM (active); in experiment [15], 89.8 µM (active). Also, the compound was called inactive (in experiment [3]; in experiment [6]; in experiment [7]; with HGF (gene 3082); in experiment [10]; in [14]). For the same compound, the outcome in [16] was inactive.
Consider `CC1(C)C(C=C(Cl)Cl)C1C(=O)OCc1cccc(Oc2ccccc2)c1` (configuration not stated), for which the compound was classed as inactive in [1], in [2], in experiment [3], in experiment [4], in experiment [5] and in experiment [17]. The outcome (in [6]; in experiment [7]; in experiment [8]; in the experiment with HGF (gene 3082); in experiment [9]; in experiment [10]) was inactive. The call in [11], in experiment [12], in experiment [13], in experiment [14], in [15] and in experiment [16] was inactive.
